Assay results taken from the supplement of paper PMC6607015.
Where a name gives a salt, the structure may show the parent alone.

Experiments:
Settings in all cases: compound concentration in added solution (µM; 5 µl added to 20 µl cells): 10; 18 h
A431 [1] = assay: LBPA endosome anti-LBPA integrated intensity (sum per cell), Z-score; higher = more LBPA staining
Method in brief: (§1)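 In duplicate 384-well imaging plates, 3,500 HeLa MZ or A431 cells in 20 µl per well were seeded onto 5 µl of 10 µM compound solution. The cells were incubated for 18 h, fixed in 4% PFA and stained with 6C4 anti-LBPA antibody, filipin, propidium iodide and CellTracker green before four 20× images were acquired per well. Values are AcuityXpress-normalised Z-scores of per-cell integrated LBPA or filipin intensity, obtained by MetaXpress segmentation over the whole cell or in LBPA endosomes.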

HeLa MZ [2] = assay: as above
Method in brief: as §1

A431 [3] = assay: whole-cell filipin (free cholesterol) integrated intensity, Z-score; higher = more cholesterol staining
Method in brief: as §1

HeLa MZ [4] = assay: as above
Method in brief: as §1

A431 [5] = assay: filipin (cholesterol) integrated intensity within LBPA endosomes, Z-score; higher = more cholesterol in LBPA endosomes
Method in brief: as §1

HeLa MZ [6] = assay: as above
Method in brief: as §1

Structure (SMILES)	LBPA endosome anti-LBPA integrated intensity (z-score) (A431 [1])	LBPA endosome anti-LBPA integrated intensity (z-score) (HeLa MZ [2])	whole-cell filipin (z-score) (A431 [3])	whole-cell filipin (z-score) (HeLa MZ [4])	filipin (z-score) (A431 [5])	filipin (z-score) (HeLa MZ [6])
CC(=O)OCC(=O)[C@@]1(O)CC[C@H]2[C@@H]3CCC4=CC(=O)C=C[C@]4(C)[C@@]3(F)[C@@H](O)C[C@@]21C [Isoflupredone acetate]	-0.244	-0.851	-0.383	-0.16	-0.17	-0.357
CO[C@H]1/C=C/O[C@@]2(C)Oc3c(C)c(O)c4c(O)c(c(/C=N/N5CCN(C6CCCC6)CC5)c(O)c4c3C2=O)NC(=O)/C(C)=C\C=C\[C@H](C)[C@H](O)[C@@H](C)[C@@H](O)[C@@H](C)[C@H](OC(C)=O)[C@@H]1C [Rifapentine]	-0.344	-0.538	-0.546	-0.401	-0.461	-0.486
CC(C)(O)c1ccccc1CC[C@@H](SCC1(CC(=O)O)CC1)c1cccc(/C=C/c2ccc3ccc(Cl)cc3n2)c1 [Montelukast]	-0.42	0.903	-0.0363	0.0687	-0.415	-0.392
NCCC[C@H](N)CC(=O)N[C@H]1CNC(=O)[C@H]([C@H]2C[C@H](O)NC(N)=N2)NC(=O)/C(=C/NC(N)=O)NC(=O)[C@H](CO)NC(=O)[C@H](CO)NC1=O [Viomycin sulfate]	-0.57	-1.06	-0.305	-0.46	-0.563	-0.474
CCCCNc1c(C(=O)OCC)c(C)nc2c1cnn2CC [Tracazolate hydrochloride]	0.273	1.37	0.113	1.2	0.00245	0.287
C#Cc1cccc(Nc2ncnc3cc(OCCOC)c(OCCOC)cc23)c1 [Erlotinib]	1.24	2.03	-0.02	0.532	0.124	0.831
OCCN1CCN(CCCN2c3ccccc3Sc3ccc(C(F)(F)F)cc32)CC1 [Fluphenazine dihydrochloride]	2.14	0.746	-0.522	0.27	2.23	3.52
CC(N)C12CC3CC(CC(C3)C1)C2 (stereo not drawn) [Rimantadine Hydrochloride]	-0.677	-0.134	-0.496	0.106	-0.59	-0.56
C[C@H](CCC(=O)O)[C@H]1CC[C@H]2[C@@H]3[C@H](O)C[C@@H]4C[C@H](O)CC[C@]4(C)[C@H]3CC[C@]12C [Chenodiol]	-0.496	-1.46	-0.897	-0.999	-0.575	-0.773
Clc1ccc(C(Cn2ccnc2)OCc2ccsc2Cl)c(Cl)c1 (stereo not drawn) [Tioconazole]	-0.225	0.542	-0.125	-0.75	-0.053	-0.127
CN(C)CCN(Cc1ccccc1)c1ccccn1 [Tripelennamine hydrochloride]	-0.213	1.28	0.0432	0.362	-0.29	0.335
CC(=O)S[C@@H]1CC2=CC(=O)CC[C@]2(C)[C@H]2CC[C@@]3(C)[C@@H](CC[C@@]34CCC(=O)O4)[C@H]12 [Spironolactone]	-0.583	-0.535	-0.744	-0.849	-0.526	-0.689
Clc1ccc(Cn2c(CN3CCCC3)nc3ccccc32)cc1 [Clemizole hydrochloride]	0.145	0.955	0.228	-0.285	0.0324	-0.147
Nc1ccc(C(=O)O)c(O)c1 [4-aminosalicylic acid]	-0.488	-0.439	-0.159	-0.434	-0.444	-0.569
O=C(NC(Cc1cc(=O)[nH]c2ccccc12)C(=O)O)c1ccc(Cl)cc1 (stereo not drawn) [Rebamipide]	-0.421	-0.707	-0.0406	0.196	-0.423	-0.367
CC(=O)Oc1ccccc1C(=O)Oc1ccccc1C(=O)O [Acetylsalicylsalicylic acid]	-0.367	-0.319	-0.583	-0.226	-0.456	-0.52
CCCCC1C(=O)N(c2ccccc2)N(c2ccccc2)C1=O [Phenylbutazone]	-0.242	0.571	-0.047	0.231	-0.314	-0.301
OC(CCN1CCCCC1)(c1ccccc1)c1ccccc1 [Pridinol methanesulfonate salt]	-0.0313	0.215	-0.378	-0.508	-0.23	-0.0603
CCn1nc(C(=O)O)c(=O)c2cc3c(cc21)OCO3 [Cinoxacin]	-0.298	0.452	-0.393	-0.0614	-0.442	-0.322
CCCCN(CCCC)CCC(O)c1cc2c(Cl)cc(Cl)cc2c2cc(C(F)(F)F)ccc12 (stereo not drawn) [Halofantrine hydrochloride]	1.7	-0.119	1.07	-0.0402	1.04	0.413
CCCCC[C@H](O)/C=C/[C@H]1[C@H](O)CC(=O)[C@@H]1CCCCCCC(=O)O [Alprostadil]	-0.322	-0.486	0.113	-0.324	-0.323	-0.34
Cc1c(N(C)C)c(=O)n(-c2ccccc2)n1C [Amidopyrine]	-0.435	-0.447	-0.729	0.0263	-0.495	-0.518

Structure (SMILES)	LBPA endosome anti-LBPA integrated intensity (z-score) (A431 [1])	LBPA endosome anti-LBPA integrated intensity (z-score) (HeLa MZ [2])	whole-cell filipin (z-score) (A431 [3])	whole-cell filipin (z-score) (HeLa MZ [4])	filipin (z-score) (A431 [5])	filipin (z-score) (HeLa MZ [6])
O=C(NCCO[N+](=O)[O-])c1cccnc1 [Nicorandil]	-0.51	-0.536	-0.699	-0.868	-0.497	-0.545
CCCCCN(C)CCC(O)(P(=O)(O)O)P(=O)(O)O [Ibandronate sodium]	-0.326	0.467	-0.0185	0.267	-0.423	-0.352
CCCCc1cc2ccccc2c(OCCN(C)C)n1 [Dimethisoquin hydrochloride]	2.89	2.04	2.32	0.247	2.27	0.845
Cc1c(OCC(F)(F)F)ccnc1C[S+]([O-])c1nc2ccccc2[nH]1 (stereo not drawn) [Lansoprazole]	-0.504	0.142	0.199	0.176	-0.31	-0.222
CNCCCC1c2ccccc2C=Cc2ccccc21 [Protriptyline hydrochloride]	2.36	2.29	1.72	0.684	2.34	2.5
C#C[C@]1(OC(C)=O)CC[C@H]2[C@@H]3CCC4=CC(=NO)CC[C@@H]4[C@H]3CC[C@@]21CC (mixture of isomers) [Norgestimate]	-0.26	1.65	0.197	0.173	-0.31	0.087
CN(C)CCC(c1ccccc1)c1ccccn1 (stereo not drawn) [Pheniramine maleate]	-0.513	0.0628	-0.745	-0.51	-0.53	-0.436
CC(C)(C)NCC(O)c1ccc(O)c(CO)c1 (stereo not drawn) [Salbutamol]	-0.288	-0.311	0.022	-0.307	-0.535	-0.499
CCOC(=O)/C=C(C)/C=C/C=C(C)/C=C/c1c(C)cc(OC)c(C)c1C [Etretinate]	-0.297	0.358	0.197	-0.112	-0.399	-0.321
CNCCC=C1c2ccccc2CCc2ccccc21 [Nortriptyline hydrochloride]	3.79	1.4	1.95	1.82	3.53	3.69
O=C(O)Cc1sc(-c2ccccc2)nc1-c1ccc(Cl)cc1 [Fentiazac]	-0.661	-1.44	-0.809	-0.504	-0.591	-0.756
Cc1cccc(C)c1NC(=O)CN1CCN(CCCC(c2ccc(F)cc2)c2ccc(F)cc2)CC1 [Lidoflazine]	3.2	1.66	1.3	0.566	2.57	2.52
CO[C@@]1(NC(=O)C2SC(=C(C(N)=O)C(=O)O)S2)C(=O)N2C(C(=O)O)=C(CSc3nnnn3C)CS[C@@H]21 (stereo partly drawn) [Cefotetan]	-0.675	-1.41	-0.843	-0.864	-0.604	-0.594
CCc1cc(C(N)=S)ccn1 [Ethionamide]	-0.517	-0.148	-0.588	0.221	-0.493	-0.459
COc1c(N2CCNC(C)C2)c(F)cc2c(=O)c(C(=O)O)cn(C3CC3)c12 (stereo not drawn) [Gatifloxacin]	-0.517	0.0619	-0.124	0.333	-0.446	0.0101
CC(=O)OCC1=C(C(=O)O)N2C(=O)[C@@H](NC(=O)Cc3cccs3)[C@H]2SC1 [Cephalothin sodium salt]	-0.468	-0.884	-0.46	-0.115	-0.456	-0.652
COc1cc(OC)c(C(=O)CCCN2CCCC2)c(OC)c1 [Buflomedil hydrochloride]	-0.502	0.473	-0.535	-0.534	-0.503	-0.263
CN1CCC(=C2c3ccccc3CC(=O)c3sccc32)CC1 [Ketotifen fumarate]	0.0746	0.508	0.273	-0.159	0.289	0.175
CN1CCN(CCCN2c3ccccc3Sc3ccc(C(F)(F)F)cc32)CC1 [Trifluoperazine dihydrochloride]	1.83	-0.0806	-0.826	0.153	2.06	3.01
Nc1c(Br)cc(Br)cc1CN[C@H]1CC[C@H](O)CC1 [Ambroxol hydrochloride]	-0.487	0.757	-0.529	-0.141	-0.428	-0.0836
COc1cc2nc(N3CCN(C(=O)C4COc5ccccc5O4)CC3)nc(N)c2cc1OC (stereo not drawn) [Doxazosin mesylate]	3.8	3.08	2.89	1.62	2.83	2.39
